According to the supplement of paper PMC4466140:

B1: unnamed (peptide)
chain: PSTMDFPKLPSFQNS
B2: unnamed (peptide)
chain: GKLKHIPRRPYEIER

Each binder was assayed against AgAbp1 (assay: SPOT peptide array binding signal intensity (averaged, normalized) (arbitrary units (background-subtracted, floor 0; scale differs between SH3 domains)); higher = stronger binding of the SH3 domain to the peptide).
Procedure, shortened: (§1)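 Binding signal is given in arbitrary units that differ between domains and is the normalized, background-subtracted spot intensity averaged across replicates. Each GST-SH3 fusion from one of four yeast species was made in E. coli BL21(DE3), purified on glutathione Sepharose and incubated at 10 μg/ml overnight at 4°C on cellulose-bound synthetic 15-mer peptides in which cysteines were replaced by serines. Detection used anti-GST antibody, an HRP anti-mouse secondary and luminol, followed by imaging and Genespotter quantification.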

Binder	SPOT peptide array binding signal intensity
B1	3

The binders below were run against AgBbc1 in the same assay as above.
Procedure, shortened: as §1

Binder	SPOT peptide array binding signal intensity
B1	10.5

These binders were tested against AgBem1-D1 in the same assay as above.
Procedure, shortened: as §1

Binder	SPOT peptide array binding signal intensity
B1	88.5

What follows are binders tested against AgBzz1-D1 in the same assay as above.
Procedure, shortened: as §1

Binder	SPOT peptide array binding signal intensity
B1	13

These binders were tested against AgBzz1-D2 in the same assay as above.
Procedure, shortened: as §1

Binder	SPOT peptide array binding signal intensity
B1	≤ 0

What follows are binders tested against AgCyk3 in the same assay as above.
Procedure, shortened: as §1

Binder	SPOT peptide array binding signal intensity
B1	≤ 0

These binders were tested against AgFus1 in the same assay as above.
Procedure, shortened: as §1

Binder	SPOT peptide array binding signal intensity
B1	347

Each binder was assayed against AgHof1 in the same assay as above.
Procedure, shortened: as §1

Binder	SPOT peptide array binding signal intensity
B1	63.2

Each binder was assayed against AgHse1 in the same assay as above.
Procedure, shortened: as §1

Binder	SPOT peptide array binding signal intensity
B1	198

The binders below were run against AgLsb1 in the same assay as above.
Procedure, shortened: as §1

Binder	SPOT peptide array binding signal intensity
B1	0.5

What follows are binders tested against AgLsb4 in the same assay as above.
Procedure, shortened: as §1

Binder	SPOT peptide array binding signal intensity
B1	6

The binders below were run against AgMyo5 in the same assay as above.
Procedure, shortened: as §1

Binder	SPOT peptide array binding signal intensity
B1	13.5

What follows are binders tested against AgNbp2 in the same assay as above.
Procedure, shortened: as §1

Binder	SPOT peptide array binding signal intensity
B1	179

The binders below were run against AgRvs167 in the same assay as above.
Procedure, shortened: as §1

Binder	SPOT peptide array binding signal intensity
B1	3.5

What follows are binders tested against AgSho1 in the same assay as above.
Procedure, shortened: as §1

Binder	SPOT peptide array binding signal intensity
B1	376

What follows are binders tested against AgSla1-D1-D2 in the same assay as above.
Procedure, shortened: as §1

Binder	SPOT peptide array binding signal intensity
B1	≤ 0

What follows are binders tested against AgSla1-D3 in the same assay as above.
Procedure, shortened: as §1

Binder	SPOT peptide array binding signal intensity
B1	0.5

The binders below were run against CaAbp1-D1 in the same assay as above.
Procedure, shortened: as §1

Binder	SPOT peptide array binding signal intensity
B1	0.5

Each binder was assayed against CaAbp1-D2 in the same assay as above.
Procedure, shortened: as §1

Binder	SPOT peptide array binding signal intensity
B1	43.5

The binders below were run against CaBbc1 in the same assay as above.
Procedure, shortened: as §1

Binder	SPOT peptide array binding signal intensity
B1	34.5

These binders were tested against CaBem1-D1 in the same assay as above.
Procedure, shortened: as §1

Binder	SPOT peptide array binding signal intensity
B1	54

The binders below were run against CaBzz1-D1 in the same assay as above.
Procedure, shortened: as §1

Binder	SPOT peptide array binding signal intensity
B1	85

These binders were tested against CaBzz1-D2 in the same assay as above.
Procedure, shortened: as §1

Binder	SPOT peptide array binding signal intensity
B1	57.5

What follows are binders tested against CaCyk3 in the same assay as above.
Procedure, shortened: as §1

Binder	SPOT peptide array binding signal intensity
B1	8

What follows are binders tested against CaFus1 in the same assay as above.
Procedure, shortened: as §1

Binder	SPOT peptide array binding signal intensity
B1	1020

Each binder was assayed against CaHof1 in the same assay as above.
Procedure, shortened: as §1

Binder	SPOT peptide array binding signal intensity
B1	1

What follows are binders tested against CaHse1 in the same assay as above.
Procedure, shortened: as §1

Binder	SPOT peptide array binding signal intensity
B1	156

These binders were tested against CaLsb1 in the same assay as above.
Procedure, shortened: as §1

Binder	SPOT peptide array binding signal intensity
B1	0.5

These binders were tested against CaLsb4 in the same assay as above.
Procedure, shortened: as §1

Binder	SPOT peptide array binding signal intensity
B1	390

The binders below were run against CaMyo5 in the same assay as above.
Procedure, shortened: as §1

Binder	SPOT peptide array binding signal intensity
B1	95.5

Each binder was assayed against CaNbp2 in the same assay as above.
Procedure, shortened: as §1

Binder	SPOT peptide array binding signal intensity
B1	340

What follows are binders tested against CaRvs167 in the same assay as above.
Procedure, shortened: as §1

Binder	SPOT peptide array binding signal intensity
B1	33.3

These binders were tested against CaRvs167-3 in the same assay as above.
Procedure, shortened: as §1

Binder	SPOT peptide array binding signal intensity
B1	6.5

These binders were tested against CaSho1 in the same assay as above.
Procedure, shortened: as §1

Binder	SPOT peptide array binding signal intensity
B1	1290

Each binder was assayed against CaSla1-D1-D2 in the same assay as above.
Procedure, shortened: as §1

Binder	SPOT peptide array binding signal intensity
B1	136

The binders below were run against CaSla1-D3 in the same assay as above.
Procedure, shortened: as §1

Binder	SPOT peptide array binding signal intensity
B1	157

What follows are binders tested against ScAbp1 in the same assay as above.
Procedure, shortened: as §1

Binder	SPOT peptide array binding signal intensity
B1	3

Each binder was assayed against ScBbc1 in the same assay as above.
Procedure, shortened: as §1

Binder	SPOT peptide array binding signal intensity
B1	≤ 0

These binders were tested against ScBem1-D1 in the same assay as above.
Procedure, shortened: as §1

Binder	SPOT peptide array binding signal intensity
B1	≤ 0

The binders below were run against ScBzz1-D1 in the same assay as above.
Procedure, shortened: as §1

Binder	SPOT peptide array binding signal intensity
B1	2

These binders were tested against ScBzz1-D2 in the same assay as above.
Procedure, shortened: as §1

Binder	SPOT peptide array binding signal intensity
B1	10.5

These binders were tested against ScCyk3 in the same assay as above.
Procedure, shortened: as §1

Binder	SPOT peptide array binding signal intensity
B1	5

What follows are binders tested against ScFus1 in the same assay as above.
Procedure, shortened: as §1

Binder	SPOT peptide array binding signal intensity
B1	414

These binders were tested against ScHof1 in the same assay as above.
Procedure, shortened: as §1

Binder	SPOT peptide array binding signal intensity
B1	88.2

Each binder was assayed against ScHse1 in the same assay as above.
Procedure, shortened: as §1

Binder	SPOT peptide array binding signal intensity
B1	130

What follows are binders tested against ScLsb1 in the same assay as above.
Procedure, shortened: as §1

Binder	SPOT peptide array binding signal intensity
B1	11

What follows are binders tested against ScLsb2 in the same assay as above.
Procedure, shortened: as §1

Binder	SPOT peptide array binding signal intensity
B1	≤ 0

What follows are binders tested against ScLsb3 in the same assay as above.
Procedure, shortened: as §1

Binder	SPOT peptide array binding signal intensity
B1	184

What follows are binders tested against ScLsb4 in the same assay as above.
Procedure, shortened: as §1

Binder	SPOT peptide array binding signal intensity
B1	140

What follows are binders tested against ScMyo3 in the same assay as above.
Procedure, shortened: as §1

Binder	SPOT peptide array binding signal intensity
B1	28.5

These binders were tested against ScMyo5 in the same assay as above.
Procedure, shortened: as §1

Binder	SPOT peptide array binding signal intensity
B1	10.5

What follows are binders tested against ScNbp2 in the same assay as above.
Procedure, shortened: as §1

Binder	SPOT peptide array binding signal intensity
B1	252

Each binder was assayed against ScPex13 in the same assay as above.
Procedure, shortened: as §1

Binder	SPOT peptide array binding signal intensity
B1	221

The binders below were run against ScRvs167 in the same assay as above.
Procedure, shortened: as §1

Binder	SPOT peptide array binding signal intensity
B1	11.3

These binders were tested against ScSho1 in the same assay as above.
Procedure, shortened: as §1

Binder	SPOT peptide array binding signal intensity
B1	528

These binders were tested against ScSla1-D1-D2 in the same assay as above.
Procedure, shortened: as §1

Binder	SPOT peptide array binding signal intensity
B1	60

These binders were tested against ScSla1-D3 in the same assay as above.
Procedure, shortened: as §1

Binder	SPOT peptide array binding signal intensity
B1	290

The binders below were run against SpAbp1-D1 in the same assay as above.
Procedure, shortened: as §1

Binder	SPOT peptide array binding signal intensity
B1	≤ 0

Each binder was assayed against SpBbc1 in the same assay as above.
Procedure, shortened: as §1

Binder	SPOT peptide array binding signal intensity
B1	≤ 0

What follows are binders tested against SpBzz1-D1 in the same assay as above.
Procedure, shortened: as §1

Binder	SPOT peptide array binding signal intensity
B1	205

These binders were tested against SpBzz1-D2 in the same assay as above.
Procedure, shortened: as §1

Binder	SPOT peptide array binding signal intensity
B1	10.5
B2	≤ 0

These binders were tested against SpCyk3 in the same assay as above.
Procedure, shortened: as §1

Binder	SPOT peptide array binding signal intensity
B1	1
B2	2.5

These binders were tested against SpHof1 in the same assay as above.
Procedure, shortened: as §1

Binder	SPOT peptide array binding signal intensity
B1	30.2
B2	8

These binders were tested against SpHof1-2 in the same assay as above.
Procedure, shortened: as §1

Binder	SPOT peptide array binding signal intensity
B1	72.2
B2	1

What follows are binders tested against SpHof1-3 in the same assay as above.
Procedure, shortened: as §1

Binder	SPOT peptide array binding signal intensity
B1	18
B2	44.2

These binders were tested against SpHse1 in the same assay as above.
Procedure, shortened: as §1

Binder	SPOT peptide array binding signal intensity
B1	289
B2	21

These binders were tested against SpLsb1 in the same assay as above.
Procedure, shortened: as §1

Binder	SPOT peptide array binding signal intensity
B1	≤ 0
B2	12

These binders were tested against SpLsb4 in the same assay as above.
Procedure, shortened: as §1

Binder	SPOT peptide array binding signal intensity
B1	658
B2	53.5

These binders were tested against SpMyo1 in the same assay as above.
Procedure, shortened: as §1

Binder	SPOT peptide array binding signal intensity
B1	91.5
B2	0.75

These binders were tested against SpNbp2 in the same assay as above.
Procedure, shortened: as §1

Binder	SPOT peptide array binding signal intensity
B1	130
B2	≤ 0

The binders below were run against SpPex13 in the same assay as above.
Procedure, shortened: as §1

Binder	SPOT peptide array binding signal intensity
B1	38
B2	≤ 0

These binders were tested against SpRvs167 in the same assay as above.
Procedure, shortened: as §1

Binder	SPOT peptide array binding signal intensity
B1	59
B2	3.17

What follows are binders tested against SpSla1-D1-D2 in the same assay as above.
Procedure, shortened: as §1

Binder	SPOT peptide array binding signal intensity
B1	4
B2	≤ 0

These binders were tested against SpSla1-D3 in the same assay as above.
Procedure, shortened: as §1

Binder	SPOT peptide array binding signal intensity
B1	133
B2	≤ 0
